In PubChem BioAssay AID504734 (The Scripps Research Institute Molecular Screening Center, 2011):
Among all 340,000 compounds or so, about 730 (0.21%) were called active.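 Rule for the calls: active = inhibition above the mean over all tested compounds plus 3 SD (cut at about 21% in these data); inactive = the rest.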 Only a selection was taken, and actives are over-represented in it overall.

These molecules were tested against Toll-like receptor 9 (Homo sapiens) + Myeloid differentiation primary response protein MyD88 (Homo sapiens) (UniProt Q9NR96+Q99836) (assay: inhibitors of TLR9-MyD88 association in cells, primary screen, cell-based, CHO, BLA complementation, fluorescence (AID 504734;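 note: 0% = DMSO only wells and 100% = clavulanate BLA inhibitor control wells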)). Conditions: CHO BLA complementation TLR9-MyD88, CCF4 FRET ratio; at 4.98 µM; stronger effect = higher value.
Sequence of Toll-like receptor 9 (Homo sapiens) + Myeloid differentiation primary response protein MyD88 (Homo sapiens) (Q99836 whole entry, looked up): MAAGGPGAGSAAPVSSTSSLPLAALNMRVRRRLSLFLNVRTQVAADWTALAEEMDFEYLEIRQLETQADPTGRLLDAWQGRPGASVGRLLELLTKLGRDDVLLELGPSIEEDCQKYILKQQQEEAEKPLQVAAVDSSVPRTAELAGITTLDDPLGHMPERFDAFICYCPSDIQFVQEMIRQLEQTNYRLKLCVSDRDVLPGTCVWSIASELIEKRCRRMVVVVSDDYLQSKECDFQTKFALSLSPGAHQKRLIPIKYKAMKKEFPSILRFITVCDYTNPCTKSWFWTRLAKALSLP
Sequence of Toll-like receptor 9 (Homo sapiens) + Myeloid differentiation primary response protein MyD88 (Homo sapiens) (Q9NR96 whole entry, looked up): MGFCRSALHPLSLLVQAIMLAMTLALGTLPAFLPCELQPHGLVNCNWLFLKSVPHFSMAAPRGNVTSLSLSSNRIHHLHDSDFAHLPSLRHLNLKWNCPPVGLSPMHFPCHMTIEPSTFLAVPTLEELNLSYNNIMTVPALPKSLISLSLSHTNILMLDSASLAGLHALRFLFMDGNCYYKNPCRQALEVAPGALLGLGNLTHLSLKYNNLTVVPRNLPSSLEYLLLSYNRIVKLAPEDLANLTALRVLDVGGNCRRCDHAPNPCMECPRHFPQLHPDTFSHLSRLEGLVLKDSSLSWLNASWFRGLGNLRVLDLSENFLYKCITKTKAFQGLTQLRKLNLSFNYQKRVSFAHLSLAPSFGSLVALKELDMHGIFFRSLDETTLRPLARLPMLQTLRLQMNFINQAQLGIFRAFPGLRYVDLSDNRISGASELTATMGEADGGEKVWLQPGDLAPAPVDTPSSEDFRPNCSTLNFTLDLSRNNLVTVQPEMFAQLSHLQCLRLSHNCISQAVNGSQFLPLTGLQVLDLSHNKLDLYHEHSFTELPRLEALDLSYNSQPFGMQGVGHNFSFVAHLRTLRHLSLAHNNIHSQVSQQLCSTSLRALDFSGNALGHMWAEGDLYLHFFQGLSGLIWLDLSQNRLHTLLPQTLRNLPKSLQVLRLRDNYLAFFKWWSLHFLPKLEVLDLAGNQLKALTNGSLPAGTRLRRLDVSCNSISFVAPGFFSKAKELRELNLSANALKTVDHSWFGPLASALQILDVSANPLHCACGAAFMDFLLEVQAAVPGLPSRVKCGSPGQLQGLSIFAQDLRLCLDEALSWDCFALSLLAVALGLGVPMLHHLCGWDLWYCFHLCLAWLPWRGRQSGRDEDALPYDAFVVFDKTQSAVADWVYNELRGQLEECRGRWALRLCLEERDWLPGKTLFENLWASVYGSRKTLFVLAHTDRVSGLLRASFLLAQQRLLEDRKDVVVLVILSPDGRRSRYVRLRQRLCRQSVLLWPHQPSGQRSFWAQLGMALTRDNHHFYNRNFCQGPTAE

Compound	inhibition
O=[N+]([O-])c1c(NCCO)cc(Sc2nc3ccccc3s2)c2nonc12	43.3% (active)
Cc1ccc(C(=O)OCC(=O)NC2CCCCCCC2)cc1C	-1.15% (inactive)
COc1cccc(C=CC(=O)C=CC=Cc2ccccc2)c1	-5.47% (inactive)
CS(=O)(=O)c1sc2nc(-c3ccccc3)cc(-c3ccccc3)c2c1N	21.5% (active)
Cc1ccc(S(=O)(=O)N2C[C@]3(O)C[C@@H]4C(=O)N(c5ccccc5)C(=O)[C@@H]4C[C@]3(OC(=O)NC3CC3)C2)cc1	-0.67% (inactive)
Cc1ccccc1C#CC1=CC(=O)CC(C)(C)C1	4.4% (inactive)
Clc1ccc2c(c1)C1=C(C(c3ccncc3)O2)C(c2ccc(Br)cc2)n2ncnc2N1 (stereo unspecified)	-8.31% (inactive)
COc1ccc(-c2cc(-c3ccc(N)cc3)nc(N)c2C#N)cc1OC	-1.14% (inactive)
Fc1ccc(N2N=C(c3cccs3)CC2c2ccco2)c(F)c1 (stereo unspecified)	1.6% (inactive)
CC(C)N=C1CCCC1C(=S)SSC(=S)C1CCCC1=NC(C)C (stereo unspecified)	6.42% (inactive)
Brc1ccc(C2=CC(c3ccco3)n3ncnc3N2)cc1 (stereo unspecified)	30.4% (active)
O=S(=O)(c1cccc(C(F)(F)F)c1)N1c2ccccc2-n2cccc2C1c1cccnc1 (stereo unspecified)	2.97% (inactive)
COc1cccc2sc3cc(NCC[C@@H]4CCCN4C)ccc3c(=O)c12	0.85% (inactive)
Cc1cc(Cl)ccc1C(=O)C1CCCN(C(=O)c2ccc3c(c2)OCO3)C1 (stereo unspecified)	-4.99% (inactive)
CN(O)C(=S)c1ccccc1	21.8% (active)
NS(=O)(=O)c1ccc(NC(=O)COC(=O)c2ccco2)cc1	-0.62% (inactive)
O=C(CCN1CCN(C/C=C/c2ccccc2)CC1)Nc1ccccc1Cl	2.63% (inactive)
CC(=O)Nc1ccc(SCC(=O)NC(=O)c2ccc(Cl)cc2)cc1	-11.6% (inactive)
CCOC(=O)c1c(NC(=O)COC(=O)c2ccc(S(=O)(=O)C(F)F)cc2)sc(C(=O)N(C)C)c1C	-11.2% (inactive)
CC1CN(Cc2ccccc2)C(=S)NC1=O (stereo unspecified)	-6.13% (inactive)
O=C1NC(=O)C2C1C(c1ccc([N+](=O)[O-])cc1)=NN2Cc1ccccc1 (stereo unspecified)	27.8% (active)
Cc1cc(C)nc(SCc2ccccc2C#N)n1	23.9% (active)
COc1ccc(-c2nc3cnccn3c2NC(C)(C)CC(C)(C)C)cc1O	-0.94% (inactive)

Compound	inhibition
COc1cc(C(=O)N2C(=O)c3cccc(N)c3C2=O)cc(OC)c1OC	20.9% (active)
CC1(c2cccc(Br)c2)NC(=O)N(CC(=O)NCCC2=CCCCC2)C1=O (stereo unspecified)	3.69% (inactive)
O=C(CNC(=O)OCc1ccccc1)Oc1cc2oc(=O)cc(-c3ccccc3)c2cc1Cl	27.3% (active)
Cc1ccc2cccc([N+](=O)[O-])c2n1	4.24% (inactive)
O=C(CSc1ncn[nH]1)Nc1nc2c(F)c(F)c(F)cc2s1	-0.11% (inactive)
C[C@@H]1CN([C@@H](C)CO)C(=O)CCCn2nncc2CO[C@H]1CN(C)Cc1ccc(C(F)(F)F)cc1	-8.49% (inactive)
COc1ccc(CN2C(=O)C(CC(=O)NCCN3CCOCC3)CC(C(=O)N(C(C)C)C(C)C)=C2C)cc1 (stereo unspecified)	-13.7% (inactive)
COc1ccccc1N1N=C(c2cccs2)CC1c1ccccc1 (stereo unspecified)	38.6% (active)
CC1(C)CC(=O)C(C2c3ccccc3S(=O)(=O)c3ccccc32)C(=O)C1	22.1% (active)
Cc1cccc(S(=O)(=O)N(C)C[C@@H]2OCc3cnnn3CCCC(=O)N([C@H](C)CO)C[C@@H]2C)c1	-11.3% (inactive)
CCCc1cc(=O)oc2c(C)c(OCC(=O)Nc3ccccn3)ccc12	6.85% (inactive)
Cc1ccc(S(=O)(=O)N2C[C@@H](C)[C@]3(C2)[C@H](O)[C@H](OC(=O)NCc2ccccc2)C[C@H]2C(=O)N(c4ccccc4)C(=O)[C@H]23)cc1	-1.46% (inactive)
COc1ccc(-c2cnc(SCCNC(=O)c3ccc4c(c3)OCO4)[nH]2)cc1	-7.86% (inactive)
COc1ccc(/C=C/C(=O)OCC(=O)NC2CCCCCC2)cc1OC	-1.25% (inactive)
Cc1ccc(Cc2c(-c3ccc(C)cc3)nc3c4ccccc4ccn23)cc1	0.71% (inactive)
C[n+]1ccc(C(=O)NCc2ccccc2)cc1	-10.2% (inactive)
COc1cc(C(=O)OCCCN2CCOCC2)cc(OC)c1OC	1.8% (inactive)
COc1ccc(-c2nc3cc(C)ccn3c2NC2CCCCC2)cc1SC1CCCCC1	-0.33% (inactive)
C[C@H]1CN([C@@H](C)CO)C(=O)CCCn2cc(nn2)CO[C@@H]1CN(C)S(=O)(=O)c1cccc(C#N)c1	-7.52% (inactive)
CC1CCCC(C)N1C(=O)COC(=O)c1ccccc1C(=O)c1ccccc1 (stereo unspecified)	-3.35% (inactive)
COc1ccc(/C=C2\SC(=S)N(CCC(=O)N3CCOCC3)C2=O)cc1OC	-12.7% (inactive)
COc1ccc(CN2C[C@H]3CON(C)[C@H]3C[C@H]2c2ccc(-c3cccc(F)c3)cc2)cc1	4.13% (inactive)
CNC(=S)NNC(=O)c1sccc1OCc1ccccc1	-6.12% (inactive)

Compound	inhibition
CN(Cc1ccccc1)C(=O)c1cccc(C(=O)N(C)Cc2ccccc2)c1	-10.2% (inactive)
COc1ccc([C@H]2C[C@@H](n3cc(COC(=O)c4ccccc4)nn3)[C@H](O)CN2C(=O)c2cccs2)cc1	-6.05% (inactive)
CN1CCN(c2ccncc2S(=O)(=O)N2CCCC2)CC1	3.95% (inactive)
Nc1cccc2c1C(=O)N(Cc1nnc(-c3ccccc3Br)o1)C2=O	21.2% (active)
CN1CCN(c2ccc(NC(=O)c3ccc4c(c3)[nH]c(=O)n4Cc3ccc(F)cc3)cc2)CC1	5.07% (inactive)
Cc1cc(OCC(=O)Nc2nccs2)c2c(C)c(C)c(=O)oc2c1	-3.81% (inactive)
O=C(NCCc1cccc(F)c1)C1CC(O)CN1C(=O)Nc1ccccc1 (stereo unspecified)	-5.73% (inactive)
N#CCCN(C(=O)Nc1ccc(Cl)c(Cl)c1)C1CCCCC1	8.97% (inactive)
CCN(CC)C(=O)C(C)N1c2cccc3cccc(c23)S1(=O)=O (stereo unspecified)	4.23% (inactive)
O=C(Nc1ccccc1Cl)/C(Cl)=C(\Cl)S(=O)c1ccccc1 (stereo unspecified)	23.8% (active)
COc1ccc(NC(=O)CN2C(=O)NC(C)(c3ccccc3)C2=O)cn1 (stereo unspecified)	4.63% (inactive)
CN(C)C(CNC(=O)c1cc(Br)c(Br)s1)c1ccco1 (stereo unspecified)	6.8% (inactive)
CCN(C(=O)Nc1cccc2ccccc12)c1ccccc1	-15.1% (inactive)
CCOc1ccc(/C=C(/C#N)c2nnc(N3CCOCC3)n2-c2ccccc2)cc1OC	3.43% (inactive)
C[C@H](CO)N1C[C@H](C)[C@@H](CN(C)C(=O)C2CCCCC2)OCc2cnnn2CCCC1=O	1.13% (inactive)
O=C(C[C@H]1C[C@H]2c3cc(NS(=O)(=O)c4ccc(F)cc4)ccc3O[C@H]2[C@H](CO)O1)NCc1cc(F)ccc1F	-5.81% (inactive)
Cc1nnc(SC(C)C(=O)c2c[nH]c3ccccc23)n1C1CC1 (stereo unspecified)	-9.37% (inactive)
COC(=O)N(C)C[C@@H]1OCc2cnnn2CCCC(=O)N([C@@H](C)CO)C[C@@H]1C	-7.29% (inactive)
CC(=O)c1ccccc1NC(=O)COC(=O)C1COc2ccccc2O1 (stereo unspecified)	2.77% (inactive)
C[C@H](O)[C@@H]1C(=O)N2CCc3c([nH]c4ccccc34)[C@@H]2C[C@@H]1N(C)C(=O)Nc1ccc(F)cc1	-0.01% (inactive)
Cc1cccc(NC(=O)c2nc(S(=O)(=O)Cc3ccccc3)ncc2Cl)c1	48.7% (active)
CC1(C)CCc2nc(SCc3ccccc3)c(C#N)cc2C1	-6.7% (inactive)
O=C1CCC(=O)N1CCC(=O)N(C(=O)NC1CCCCC1)C1CCCCC1	4% (inactive)

Compound	inhibition
COc1ccc([C@H]2N[C@]3(CCCN(CC4CCCCC4)C3=O)[C@H]3C(=O)N(C)C(=O)[C@@H]23)cc1	1.4% (inactive)
COc1ccc(NS(=O)(=O)c2ccc(NC(=S)NC(=O)/C=C/c3ccc(C)cc3)cc2)nn1	4.17% (inactive)
COc1ccc(-c2cc(C(F)(F)F)nc(S(C)(=O)=O)n2)cc1OC	27.6% (active)
COc1ccc(-c2c(C#N)cnc(C)c2C)c(O)c1OC	-8.05% (inactive)
Cc1ccc(S(=O)(=O)N2CCOCC2)cc1NC(=O)c1ccncc1	-10.3% (inactive)
Cc1cccc2cc3c(N)c(C(=O)N4CCCc5ccccc54)sc3nc12	32.5% (active)
Cc1cc(C)cc(OCC(=O)NNC(=O)CCN2C(=O)c3ccccc3C2=O)c1	-3.37% (inactive)
COc1ccc(S(=O)(=O)N(C)C[C@H]2OCc3cnnn3CCCC(=O)N([C@H](C)CO)C[C@H]2C)cc1	-12.9% (inactive)
CN1OC[C@@H]2CN[C@H](c3ccc(-c4ccccc4)cc3)C[C@@H]21	8.78% (inactive)
COc1ccc(-c2nn(-c3ccccc3)cc2C(=O)Nc2nccs2)cc1OC	7.8% (inactive)
O=C(CSc1ccc(Cl)cc1)NC1CC1	-15.8% (inactive)
COc1ccc(OC)c(N=Cc2c(O)[nH]c3ccccc23)c1	41.1% (active)
C#CCN(C[C@H]1[C@H](OC(=O)NC2CCCC2)[C@H](OC(=O)NC2CCCC2)C[C@H]2C(=O)N(c3ccccc3)C(=O)[C@@H]12)S(=O)(=O)c1ccc(C)cc1	-5.56% (inactive)
CN1CN(C)c2ccc([N+](=O)[O-])c3cccc1c23	-8.31% (inactive)
COc1ccccc1NC(=O)C(CC(=O)O)Cc1cc(C)cc(C)c1 (stereo unspecified)	1.3% (inactive)
Cc1ccc(C(=O)NC(C)C(c2cccs2)N2CCOCC2)cc1C (stereo unspecified)	-1.7% (inactive)
Cc1cc(C)nc(SCc2cn3c(C)cc(C)nc3n2)n1	-17% (inactive)
CN(c1ccccc1)S(=O)(=O)c1ccc(C(=O)NCc2cccnc2)cc1	7.85% (inactive)
CCOC(=O)N1CCN(Cc2nnc(-c3ccccc3Cl)o2)CC1	7.73% (inactive)
NC1=CC(=O)C(=O)c2cccnc21	-3.3% (inactive)
CCN1C(=O)[C@H]2[C@@H](c3ccc(C(F)(F)F)cc3)N[C@]3(CCCN(Cc4ccc(Br)cc4)C3=O)[C@H]2C1=O	5.46% (inactive)
Cc1ccc(CS(=O)(=O)c2ncc(Cl)c(C(=O)Nc3nnc(C)s3)n2)cc1	12.2% (inactive)
